Assay outcomes as filed in PubChem BioAssay.
GLD-1 RNA inh: GLD-1-TGE RNA interaction inhibition (C. elegans); Q17339; purified GLD-1 + fluorescein TGE RNA, fluorescence polarization; inhibition, % at 5.96 µM; hit rate 0.44% among 320,000; AID 2280;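 active = percent inhibition above a per-plate cutoff, the plate mean of test compounds plus 3 SD, cut at about 30% in these data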
Target sequence (Q17339 whole entry, looked up): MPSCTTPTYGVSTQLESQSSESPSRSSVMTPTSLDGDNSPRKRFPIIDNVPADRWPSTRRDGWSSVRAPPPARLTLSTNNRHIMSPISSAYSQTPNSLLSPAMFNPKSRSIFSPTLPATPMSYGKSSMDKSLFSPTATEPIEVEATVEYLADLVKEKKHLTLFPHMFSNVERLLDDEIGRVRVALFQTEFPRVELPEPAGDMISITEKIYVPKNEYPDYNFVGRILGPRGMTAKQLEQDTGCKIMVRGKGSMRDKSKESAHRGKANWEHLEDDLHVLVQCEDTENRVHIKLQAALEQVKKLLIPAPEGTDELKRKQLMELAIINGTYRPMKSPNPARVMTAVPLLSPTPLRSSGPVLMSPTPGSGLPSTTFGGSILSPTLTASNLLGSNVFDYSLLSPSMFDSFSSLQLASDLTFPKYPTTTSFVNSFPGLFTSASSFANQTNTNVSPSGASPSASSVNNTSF
EBV gp42 block: EBV gp42 inhibition | Q1HVG2 | Fluorescence polarization binding assay, mP read-out | inhibition, % (tested at 21.74 µM) | hit rate 0.42% among 220,000; in the data active = inhibition above about 50%
MCL1 BIM primary: inhibitors of human MCL1 binding to BIM-BH3 peptide. inhibition, % at 10.9 µM. hit rate 0.68% among 320,000. GST-MCL1 / FITC-Bim-BH3 fluorescence polarization. Q07820;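 active = inhibition above the mean inhibition of all tested compounds plus 3 SD, set per campaign, cut at about 40% in these data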;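 also: higher means more loss of mP so more displacement of Bim peptide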
Bcl-xL primary: Bcl-xL (human) inhibition; GST-Bcl-xL / FITC-Bim BH3 peptide fluorescence polarization; inhibition, % at 10.9 µM; Q07817; AID 2129; hit rate 0.7% among 320,000;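 active = inhibition above the mean of all tested compounds plus 3 SD, cutoff set per campaign, cut at about 30% in these data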;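 also: inhibitors lower millipolarization by displacing the labeled peptide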
Target sequence (Q07817 whole entry, looked up): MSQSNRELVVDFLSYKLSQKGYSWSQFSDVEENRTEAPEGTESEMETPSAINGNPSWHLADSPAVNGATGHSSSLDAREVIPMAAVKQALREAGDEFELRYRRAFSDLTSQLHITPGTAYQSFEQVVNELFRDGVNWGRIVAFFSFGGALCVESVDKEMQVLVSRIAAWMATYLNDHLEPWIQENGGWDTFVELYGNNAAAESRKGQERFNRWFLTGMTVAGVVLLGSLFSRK
eLon inh: inhibits E. coli Lon protease; hit rate 0.42% among 360,000; AID 602123; P0A9M0; purified E. coli Lon protease, fluorescence polarization; inhibition, % at 7.94 µM; in the data active = inhibition above about 13%, passing the limit was not always enough
MEX-5 binding: C. elegans MEX-5 TCR-2 RNA binding activity. hit rate 0.38% among 300,000. Q9XUB2. AID 1832. MEX-5/FITC-TCR2 RNA binding, fluorescence polarization; stronger effect = lower value. activity score (negative = inhibition of binding), % at 10 µM;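 active = inhibition past about -25% in most replicates, and total fluorescence under double the plate's negative control median, limit read from the data; inconclusive = replicates evenly split on the limit, or fluorescence at least double controls; inactive = too little inhibition in most replicates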
eLon confirm: E. coli Lon inhibition confirmation; shares compounds with eLon inh; purified E. coli Lon, fluorescence polarization; inhibition, % at 7.94 µM; hit rate 31% among 1,400; in the data active = inhibition above about 16%
Hits are given with their value; i = inactive; ? = inconclusive; nt = no result shown. Sampled rows, rich in hits. Any-hit rate of the full collection: about 1.5%.

SMILES	GLD-1 RNA inh	EBV gp42 block	MCL1 BIM primary	Bcl-xL primary	eLon inh	MEX-5 binding	eLon confirm
C=CCN1C(=O)c2cccc3c(N4CCCCC4)ccc(c23)C1=O	151.2	i	i	i	114.3	?	i
CCn1c(SCC(=O)N2CCN(C)CC2)nc2c1c(=O)n(C)c(=O)n2C	i	nt	i	i	i	i	nt
COc1ccc(N2C(=O)c3cccc4c(N(C)CCO)ccc(c34)C2=O)cc1	nt	nt	nt	nt	67	?	22
Cn1c(SCC(=O)NCC2CCCO2)nc2c(c1=O)SCC2 (stereo not drawn)	i	nt	i	i	52	i	i
Cc1cccn2c(=O)c3cc(C(=O)NCc4ccco4)c(=N)n(C4CCCCC4)c3nc12	i	nt	i	i	i	i	nt
CCCCC1=CC2=CC(=O)C(C)(O)C(=O)C2=CO1 (stereo not drawn)	i	nt	i	i	nt	?	nt
CCc1ccc(NC(=O)c2cccc(NC3=NC4CS(=O)(=O)CC4S3)c2)cc1 (stereo not drawn)	i	nt	i	i	24	i	i
CN(C)c1c2ccccc2nc2c(F)c(F)c(F)c(F)c12	i	i	i	i	i	i	nt
O=C(Nc1cccc([N+](=O)[O-])c1)Nc1cccc([N+](=O)[O-])c1	i	i	i	i	i	i	nt
COc1ccc(OC)c(NC(=O)Cc2nn(C)c(=O)c3ccccc23)c1	i	i	i	i	16	i	i
Oc1cccc(Nc2c3ccccc3nc3ccccc23)c1	i	nt	i	i	i	i	nt
CC(=O)c1ccc2c(c1)C1C=CCC1C(C(=O)O)N2 (stereo not drawn)	nt	i	nt	nt	38.3	nt	21.9
CCN(CC)S(=O)(=O)c1cc(NC(=O)[C@@H](NC(N)=O)C(C)C)ccc1C	i	i	i	i	17.1	i	i
CC(C)(C)N(Cc1ccccc1)C(=O)COC(=O)c1ccc(N2CCCC2=O)cc1	i	nt	nt	nt	i	nt	nt
COC(=O)C1=C(C)NC2=C(C(=O)CCC2)C1c1ccc(-c2ccsc2C(=O)OC)o1 (stereo not drawn)	i	i	i	i	18.5	i	i
CC(=O)n1nc(-c2ccc(C)cc2)nc1NCc1ccc(F)cc1	nt	i	nt	nt	18	i	i
COc1ccc(-c2nnc(SCC(=O)N3CCOCC3)o2)cc1OC	i	i	i	i	14	i	i
O=C(O)/C=C/C(=O)Nc1ccc(O)cc1	i	i	i	i	121	i	i
COc1ccc(CNC(=O)COC(=O)c2ccc(C)c(S(=O)(=O)N3CCOCC3)c2)cc1	i	nt	nt	nt	i	nt	nt
Cc1c(C)n(C)c2ccc(C(=O)NCCCN3CCOCC3)cc12	i	nt	i	i	56.5	i	i
CCN(CC)S(=O)(=O)c1ccc(NC(=O)CC(NC(C)=O)c2ccccc2)cc1 (stereo not drawn)	i	i	i	i	17	i	i
O=C(c1ccc2nc(-c3ccco3)c(-c3ccco3)nc2c1)N1CCN(c2ccccc2)CC1	i	i	i	i	i	i	nt
COc1ccc(N(CC(O)CN2CCOCC2)S(=O)(=O)c2ccc(C)cc2)cc1 (stereo not drawn)	i	nt	i	i	i	i	nt
CCCCc1nc2cc(C(=O)N3CCCC3)ccc2o1	i	nt	i	i	i	i	nt
CSc1ccccc1NC(=O)COC(=O)Cn1cc(C(F)(F)F)ccc1=O	i	nt	i	i	i	nt	nt
SMILES	GLD-1 RNA inh	EBV gp42 block	MCL1 BIM primary	Bcl-xL primary	eLon inh	MEX-5 binding	eLon confirm
COc1ccc(C(=O)N(C)C2CCCN(Cc3ccccc3F)C2)cc1OC (stereo not drawn)	i	nt	i	i	i	i	nt
O=C(COC(=O)Cn1cc(C(F)(F)F)ccc1=O)NCc1ccccc1	nt	nt	nt	nt	i	nt	nt
CC(=O)N(C(C)=O)c1nc(-c2ccccc2)cn1/N=C/c1cccc([N+](=O)[O-])c1	i	i	i	i	i	i	nt
O=c1[nH]c2ccccc2nc1/C=C/c1ccccc1	i	i	i	i	14	i	i
CCOC(=O)N1CCC(NC(=O)CCN2C(=O)C3C4C=CC(C4)C3C2=O)CC1 (stereo not drawn)	i	i	i	i	i	nt	nt
O=C(NC12CC3CC(CC(C3)C1)C2)c1cc([N+](=O)[O-])ccc1N1CCOCC1	i	i	i	i	19	i	i
CCOC(=O)Cc1csc(NC(=O)Nc2cccc(OC)c2)n1	i	i	i	i	i	i	nt
COc1cc([N+](=O)[O-])ccc1NC(=O)CN1CCc2cc(OC)c(OC)cc2C1	nt	nt	nt	nt	42.3	i	i
COC(=O)C1=C(C)NC(C)=C(C(=O)OCC2CCCO2)C1c1cccc(Cl)c1 (stereo not drawn)	i	nt	i	i	22	i	i
O=C(NCCc1ccc(F)cc1)c1ccncc1	i	nt	i	i	18.9	i	i
CCn1c(SCC(=O)Nc2ccccc2)nc2ccccc2c1=O	i	nt	i	i	i	i	nt
COc1ccc(NC(=O)COC(=O)CCc2ccccc2)c(OC)c1	i	nt	i	i	i	i	nt
CCOC(=O)N1CCC(NC(=O)Cn2c3c(c(-c4ccccc4Cl)cc2=O)CCC3)CC1	i	i	i	i	19.8	i	i
Cc1ccc(C(=O)Nn2c(O)c(C=C3N=c4ccccc4=N3)sc2=S)cc1	i	61	i	i	26	i	33
O=C(Nc1ccc(Br)cc1)C1OCCc2ccccc21 (stereo not drawn)	i	i	i	i	i	i	nt
Cc1cc(C=O)c(O)cc1O	i	nt	i	i	37.2	i	i
CC(C)(CN1CCc2ccccc2C1)NS(=O)(=O)c1ccc(Cl)cc1	i	i	i	i	17	i	i
Cc1cc(OCC(=O)OC(C)C(=O)NC2CC2)c(C(C)C)cc1Cl (stereo not drawn)	nt	nt	nt	nt	i	nt	nt
Cc1ccc(N2C=Nc3ccc(C)c4nc(C)cc2c34)cc1	i	i	i	i	18	i	i
Cc1occc1C(=O)NC(C)C1CCCO1 (stereo not drawn)	i	i	i	i	15	i	i
Cc1cc(Br)cn2c(Cc3ccsc3)c(-c3ccc(F)cc3)nc12	nt	nt	nt	nt	25	nt	i
Cc1[nH]c2ccccc2c1/C=N\NC(=O)c1ccco1	nt	nt	nt	nt	159	nt	i
CN(C)S(=O)(=O)c1cc(NC(=O)CNCc2ccc(F)cc2)ccc1Cl	i	nt	i	i	i	i	nt
CC1CCCCC1NC(=O)COC(=O)c1c2c(nc3ccccc13)/C(=C/c1ccco1)CC2 (stereo not drawn)	i	i	i	i	i	i	nt
CCN(CC(=O)Nc1ccc(NC(C)=O)cc1)C(=O)c1ccc(S(=O)(=O)N2CCCC2)cc1	nt	nt	nt	nt	i	nt	nt
SMILES	GLD-1 RNA inh	EBV gp42 block	MCL1 BIM primary	Bcl-xL primary	eLon inh	MEX-5 binding	eLon confirm
CCOP(=O)(OCC)C(NC(=O)c1cc([N+](=O)[O-])cc([N+](=O)[O-])c1)C(F)(F)F (stereo not drawn)	i	i	i	i	21	i	24
COC(=O)CCC(=O)Nc1nccs1	i	i	i	i	i	i	nt
O=C1c2ccccc2C(c2nnnn2Cc2ccccc2)N1CCc1ccccc1F (stereo not drawn)	nt	nt	nt	nt	i	nt	nt
O=c1c(-c2ccc(Cl)cc2)c[nH]n1-c1ccccc1	i	nt	i	i	18	i	i
Cc1c(NC(=O)c2cc(Br)ccc2Cl)cccc1-n1cnnn1	i	nt	nt	nt	20	nt	i
CCOC(=O)c1c(C)oc2c1c(C=NCc1ccccn1)c(O)c1ccccc12	nt	i	nt	nt	123.6	nt	134.8
CCCCNc1nc2ccccc2n1CC(=O)Nc1c(C)cccc1CC	i	i	i	i	25	i	i
